Compound activity (PubChem)
BL2 CD40 inh: CD40 pathway inhibition in BL2 cells; BL2 NF-kB luciferase reporter, CD40L-induced, 4 h; inhibition, % at 10 µM; 0.94% of 83,000 active;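 active means mean inhibition of at least 50% with a set share of replicates also reaching that level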;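 further: 0% = neutral control wells and 100% = IKK inhibitor VII at 50 µM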
Numbers without * were called inactive; [ ] = remark or other dose. Only a selection was taken, and hits are over-represented in it overall.

SMILES | BL2 CD40 inh
COc1ccc(-c2ccc([C@H]3[C@H](C#N)N(C(=O)C4CCC4)[C@H]3CO)cc2)cc1 | -28
COc1ccc2c3c(n(C)c2c1)[C@H](CO)N(C(C)=O)CC31CCN(Cc2ccccc2OC)CC1 | 34[25 µM]
CN1CCN(C(=O)C[C@H]2CC[C@@H]3[C@@H](COc4ccc(NC(=O)c5cccs5)cc4C(=O)N3C)O2)CC1 | -3[25 µM]
N#C[C@@H]1N[C@@H](CO)[C@@H]1c1ccc(C#CC2CCCC2)cc1 | -6
CCOC(=O)c1c(-c2ccc(C)o2)csc1N | 3
COc1ccc(-c2ccc(NC(=O)c3ccco3)cc2)nn1 | 82*
COc1ccc(C#Cc2ccc([C@H]3[C@@H](CO)N4CCCCN(C(=O)Nc5cccc(F)c5)C[C@H]34)cc2)cc1 | 22[25 µM]
O=C(Nc1cccc(Cl)c1)N[C@@H]1CC[C@H](CCNC(=O)C2CCCC2)O[C@@H]1CO | 2
COc1ccc(S(=O)(=O)N(C)C[C@H]2OCCCC[C@@H](C)Oc3ccc(NS(=O)(=O)c4ccc(Cl)cc4)cc3C(=O)N([C@H](C)CO)C[C@H]2C)cc1 | 3
O=C(C1CCCC1)N1CC(=O)N2[C@@H](CO)[C@H](c3ccc(C#Cc4cccc(F)c4)cc3)[C@@H]2C1 | 3
CS(=O)(=O)N1CC2(C1)[C@@H](c1ccccc1)[C@@H](CO)N2Cc1ccccc1 | 6[25 µM]
C[C@H](CO)N1C[C@H](C)[C@@H](CN(C)C(=O)Nc2ccc(F)cc2)Oc2c(NS(=O)(=O)c3cn(C)cn3)cccc2C1=O | -4[25 µM]
O=C(OCC(=O)N1CCN(c2ccccc2)CC1)c1ccccc1NCCO | 35*
CC(C)OC(=O)c1cn(Cc2c(F)cccc2F)c2sc(-c3ccc(NC(=O)C(C)C)cc3)c(CN(C)Cc3ccccc3)c2c1=O | 54*[25 µM]
O=C(c1ccccc1)N1CC(=O)N2[C@H](CO)[C@H](c3ccc(-c4ccccc4)cc3)[C@@H]2C1 | -9[25 µM]
CCC(=O)N1[C@@H]2c3ccc(C4=CCCC4)c(=O)n3C[C@@H]2[C@@H](CO)[C@@H]1C(=O)NC1CCCC1 | 6[25 µM]
C[C@H](CO)N1C[C@H](C)[C@H](CN(C)Cc2cccc(C(=O)O)c2)Oc2ncc(C#C[C@@H](C)O)cc2C1=O | -12[25 µM]
Cc1ccc(S(=O)(=O)Nc2ccc3c(c2)C(=O)N([C@@H](C)CO)C[C@@H](C)[C@@H](CN(C)C)O3)cc1 | 10
C[C@@H]1CN([C@H](C)CO)C(=O)c2ccccc2-c2ccccc2CO[C@@H]1CN(C)Cc1ccc(Oc2ccccc2)cc1 | 41[25 µM]
O=C(CN1CCOCC1)N1[C@H](CO)[C@@H]2c3ccccc3NC[C@@H]21 | -17[25 µM]
O=C1/C(=C/c2ccccc2)CN(C(=O)CCN2CCOCC2)C/C1=C\c1ccccc1 | 93*
O=C(/C=C/c1cccs1)c1ccc(N2CCOCC2)cc1 | 54*
CC(=O)[C@H]1CCC2C3CC=C4C[C@@H](O)CC[C@]4(C)C3CC[C@@]21C (stereo partly drawn) | 4
O=C(O)C[C@@H]1C[C@@H]2c3cc(NS(=O)(=O)c4ccc(F)cc4)ccc3O[C@@H]2[C@H](CO)O1 | 10[25 µM]
CC(C)OC(=O)N(C)C[C@H]1OCc2ccccc2-c2c(n(C)c3ccccc23)C(=O)N([C@H](C)CO)C[C@H]1C | 9
SMILES | BL2 CD40 inh
O=C(C[C@H]1CC[C@@H]2[C@H](COC[C@@H](O)CN2Cc2ccc3c(c2)OCO3)O1)N1CCCCC1 | 1[25 µM]
O=[N+]([O-])c1ccc(S(=O)Cc2ccccc2)c([N+](=O)[O-])c1 (stereo not drawn) | 106*
O=C(C[C@H]1C[C@H]2c3cc(NC(=O)NC4CCCC4)ccc3O[C@H]2[C@@H](CO)O1)NCC(F)(F)F | 7
O=C(Nc1nccs1)c1cc2c(s1)CCCCC2 | 92*
N#Cc1cccc(-c2ccc(C3[C@@H]4CN(S(=O)(=O)c5ccccc5F)C[C@H]3N4)cc2)c1 (stereo partly drawn) | 2
CC(C)OCCCNC(=O)c1ccncc1 | 9
CCCCNC(=O)C1(C)CCN1C(=O)c1cc(-c2cccs2)oc1C (stereo not drawn) | 105*
CNC[C@@H]1Oc2ccc(NS(C)(=O)=O)cc2CC(=O)N(C)C[C@@H]1C | 4
COc1cc(/C=N/n2cnnc2)ccc1OC(=O)c1ccncc1 | 65*
Cc1ccc(Cn2c(C)c3cnn(CC(=O)NC4CCCC4)c(=O)c3c2C)cc1 | -11
O=C(c1ccco1)N(CCC(c1ccccc1)c1ccco1)Cc1ccccc1 (stereo not drawn) | -1
COc1cc(/C=N/n2cnnc2)ccc1OCC(=O)N1CCOCC1 | 6
COc1ccccc1C(=O)Nc1nc(-c2ccc3c(c2)OCCO3)cs1 | 50*
CN1C[C@H]2[C@@H](c3ccccc31)[C@H](CO)N2C(=O)C1CCCC1 | 6
C[C@H](CO)N1C[C@H](C)[C@H](CN(C)Cc2ccc(Oc3ccccc3)cc2)OCc2ccccc2-c2ccccc2C1=O | 57*[25 µM]
Cc1noc(C)c1NC(=O)Nc1ccc2c(c1)CC(=O)N([C@@H](C)CO)C[C@@H](C)[C@@H](CN(C)S(=O)(=O)c1cccs1)O2 | -6[25 µM]
CO[C@@H]1CN(C)C(=O)c2cc(NC(=O)c3nc4ccccc4s3)ccc2OC[C@@H](C)N(Cc2cccnc2)C[C@@H]1C | -4
S=C(CSc1ccccc1)Nc1cccc2ccccc12 | -24
C[C@@H]1CCCCO[C@H](CN(C)Cc2ccc(C(F)(F)F)cc2)[C@@H](C)CN([C@@H](C)CO)C(=O)c2cc(NC(=O)Nc3cccc4ccccc34)ccc2O1 | 51*[25 µM]
S=C(NC1CC1)N1CCc2ccccc2C1 | 8
O=C(C[C@@H]1C=C[C@H](NC(=O)Nc2ccccc2F)[C@H](CO)O1)NCc1ccc(-c2ccccc2)cc1 | 5[25 µM]
c1cnc2c(c1)ccc1cccnc12 | -5
c1ccc(-c2nccc(-c3ccc4c(c3)OCO4)n2)cc1 | -88
CC(=O)c1ccc(-c2nc3ccccc3n2C)o1 | -65
O=C(CCS(=O)(=O)c1ccccc1)Nc1ccc(N2CCOCC2)cc1 | -25
SMILES | BL2 CD40 inh
CCCCC[C@H](O)/C=C/[C@@H]1[C@@H](C/C=C\CCCC(=O)OC)[C@@H](O)C[C@H]1O | 45*
COc1ccccc1C#Cc1ccc([C@H]2[C@@H](C#N)N(C(=O)C3CCCC3)[C@H]2CO)cc1 | 8
O=[N+]([O-])c1ccc2c(c1)c(-c1ccccc1)nc1nncn12 | 1
CC(=O)Nc1cc(-c2cccc(C(=O)N(C)C)c2)cn2c(-c3ccccc3)cnc12 | 1
CO[C@@H]1CN(C)C(=O)c2ccc(NS(C)(=O)=O)cc2OC[C@@H](C)N(S(=O)(=O)CC(F)(F)F)C[C@H]1C | -8[25 µM]
C[C@H](CO)N1C[C@H](C)[C@@H](CN(C)Cc2ccc3c(c2)OCO3)OCc2ccccc2-c2c(n(C)c3ccccc23)C1=O | 17[25 µM]
Cc1cc(C)c2c(N)c(C(=O)NC3CC3)sc2n1 | -5
C[C@@H]1CN([C@@H](C)CO)C(=O)Cc2cc(NS(=O)(=O)c3ccc(F)cc3)ccc2O[C@H]1CN(C)Cc1ccncc1 | 7[25 µM]
CCOC(=O)c1cc2c(=Cc3ccc(N(C)C)cc3)c3ccccc3n2[n+]1C | 24
OC(CN1CCCCC1)c1ccc(Br)cc1 (stereo not drawn) | 2
C[C@@H]1CN([C@H](C)CO)C(=O)c2cc(NS(=O)(=O)c3cccs3)ccc2O[C@@H](C)CCCCO[C@@H]1CN(C)Cc1ccc(Cl)c(Cl)c1 | 42[25 µM]
COc1cccc(-c2cccc(-c3nc(C(=O)NCC(F)(F)F)cc4c3[C@@H](CCO)N([S@](=O)C(C)(C)C)C4)c2)c1 | 5
COc1cccc(C(=O)Nc2ccc3c(c2)C(=O)N(C)C[C@@H](OC)[C@H](C)CN(C(=O)C2CC2)[C@H](C)CO3)c1 | 8[25 µM]
COCCNC(=O)C[C@@H]1C[C@@H]2c3cc(NC(=O)CN(C)C)ccc3O[C@@H]2[C@@H](CO)O1 | -2[25 µM]
O=C(c1cc(-c2ccc3c(c2)OCO3)on1)N1CCN(c2ccccc2)CC1 | -38
